# Compound activity deposited in PubChem by several laboratories.
# Sampled rows, rich in hits. Any-hit rate of the full collection: about 2.2%.
# aSyn UTR inh – MLPCN primary screen, SNCA 5' untranslated region; alpha-synuclein 5'UTR reporter, inhibitor activity; inhibition, % (tested at 7.5 µM); actives 0.82% (n = 300,000); AID 1813; in the data active = inhibition above about 60%;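 also: H4 neuroglioblastoma cells stably carrying SNCA 5'UTR luciferase fusion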
# Ba/F3 V617F tox – reduce viability of Ba/F3 cells dependent on JAK2V617F; Ba/F3 EpoR-JAK2V617F viability, ATP luminescence; inhibition, % at 5.6 µM; actives 1.1% (n = 220,000); AID 1446;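 active = inhibition above the campaign mean plus 3 SD over all tested compounds, cut at about 24% in these data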;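 also: cytokine-independent growth of Ba/F3 cells driven by EpoR plus mutant JAK2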
# BaF3 parental – counter-screen for JAK2V617F inhibitors: parental Ba/F3 viability inhibitors; actives 1.1% (n = 220,000); CellTiter-Glo ATP luminescence; inhibition, % at 5.6 µM;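 active = inhibition above a per-campaign cutoff, the mean inhibition of all tested compounds plus 3 SD, cut at about 27% in these data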
# IEC-6 cytotox – counter-screen for KLF5 inhibitors: cytotoxicity in IEC-6 cells; AID 1825; inhibition, % at 5 µM; actives 0.78% (n = 290,000); IEC-6 cytotoxicity, luminescence viability
# KLF5 inhibitor – inhibitors of KLF5 expression. DLD-1 KLF5 promoter-luciferase reporter, luminescence. inhibition, % at 5 µM. actives 0.23% (n = 290,000);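 active = inhibition above a per-plate limit of that plate's mean compound inhibition plus 3 SD, cut at about 60% in these data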;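 also: higher means less KLF5 promoter-driven luciferase light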
# APP transl inh – APP translation inhibition; inhibition, % at 2 µM; SH-SY5Y APP 5'UTR-luciferase reporter, luminescence; actives 0.82% (n = 190,000);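 active = inhibition above a set limit, derived from the sample mean plus 3 SD, cut at about 45% in these data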
# IEC-6 tox confirm – confirmation of cytotoxic compounds in rat IEC-6 intestinal epithelial cells. shares compounds with IEC-6 cytotox. IEC-6 rat intestinal epithelial viability, luminescence. inhibition, % at 5 µM. actives 63% (n = 1,900). AID 1907
# Numbers stand for hits; i = inactive; nt = no result shown. Rule as the data show it, unless noted: active = inhibition above about 22%; inactive = the rest.
SMILES,aSyn UTR inh,Ba/F3 V617F tox,BaF3 parental,IEC-6 cytotox,KLF5 inhibitor,APP transl inh,IEC-6 tox confirm
CSc1nnc(NC(=O)c2nc(S(=O)(=O)Cc3ccccc3)ncc2Cl)s1,i,nt,nt,34,i,nt,i
O=C(Nc1cccc(F)c1)C1CCCN(S(=O)(=O)c2ccccc2)C1 (configuration not stated),i,nt,nt,i,i,nt,nt
O=c1[nH]cnc(O)c1N=Nc1ccccc1,i,nt,nt,i,i,nt,nt
O=C(Nc1ccccc1)Nc1ccc(-n2ccc(C(F)(F)F)n2)cc1,i,58,63,22,i,nt,23
NNC(=O)c1cc2ccccc2[nH]1,i,i,i,32,i,90,i
Cc1cccc(C(=O)N[C@H](C(=O)Nc2nc3ccccc3[nH]2)C(C)C)c1,96,77,27,74,i,62,56
Nc1ccccc1C(=O)NNC1=C(C(=O)C(F)(F)F)CCC1,i,i,i,34,i,nt,i
Nc1nonc1-n1nnc(C(=O)N/N=C/c2cc(Br)ccc2O)c1CNc1ccccc1,70,nt,nt,39,i,nt,41
O=C1c2cccc3c(N4CCCCC4)ccc(c23)C(=O)N1c1ccc(Cl)cn1,nt,i,i,i,i,i,nt
Cc1cc(=O)n2nc(N3CCCC(C(=O)NCc4ccccc4C)C3)sc2n1 (configuration not stated),i,nt,nt,i,i,nt,nt
Cc1cc(N/N=C/c2ccc(O)cc2O)nc(-n2nc(C)cc2C)n1,72,i,i,79,i,53,47
CNC[C@@H](Cc1ccccc1)NC[C@@H](CC1CCCCC1)NCCCc1ccccc1,125,nt,nt,102,i,nt,71
COc1cc2ncnc(NCc3ccc(Cl)cc3)c2cc1OC,i,i,i,29,i,i,23
CC(=O)c1sc2nsc(SCCN3CCOCC3)c2c1N,i,i,i,24,i,nt,i
CCC(C)Nc1nc(C)nc2c1oc1ccccc12 (configuration not stated),i,i,i,i,i,nt,nt
CC(Sc1ccc(Cl)cc1)C(=O)N(C)CC(=O)Nc1ccc(N2CCOCC2)cc1 (configuration not stated),i,nt,nt,nt,nt,nt,nt
COc1nn(-c2ccccc2)c(=O)c(Cl)c1Cl,i,nt,nt,100,i,nt,23
COc1cc(/C=C(\C#N)C(=O)N2CCOCC2)ccc1OCc1ccccc1,i,i,i,i,i,i,nt
COc1ccccc1N1CCN(C(=O)c2ccc3[nH]c(C)c(C)c3c2)CC1,72,nt,nt,73,i,nt,57
CCCCc1ccc(NC(=O)Nc2cnccn2)cc1,i,nt,nt,45,i,nt,23
COc1cc2c(cc1OC)CN(C(C)C(=O)N1CCc3ccccc31)CC2 (configuration not stated),i,i,i,i,i,i,nt
Cc1nn(-c2ccccc2)c(C)c1C(=O)OCC(=O)N(C)c1c(N)n(Cc2ccccc2)c(=O)[nH]c1=O,i,nt,nt,nt,nt,nt,nt
COc1cc(OC)cc(C(=O)c2c(C)c(C#N)c3ccccn23)c1,i,nt,nt,52,i,nt,i
Cc1cc(N2C(=O)c3ccc(C(=O)Nc4ccc(CC(=O)O)cc4)cc3C2=O)no1,i,nt,nt,i,i,nt,nt
Cc1cccc(NC2=C/C(=N/S(=O)(=O)c3cccs3)c3ccccc3C2=O)c1,nt,i,i,i,i,i,nt
SMILES,aSyn UTR inh,Ba/F3 V617F tox,BaF3 parental,IEC-6 cytotox,KLF5 inhibitor,APP transl inh,IEC-6 tox confirm
NC(N)=Nc1nc(-c2ccccc2)c2ccccc2n1,i,i,i,i,i,i,nt
CN(CCOC(=O)c1ccco1)Cc1ccccc1,i,i,i,41,i,i,i
COc1ccc(C(=O)N[C@H](C(=O)Nc2nc3ccccc3[nH]2)C(C)C)cc1,106,42,61,63,i,77,59
O=C(CC1(O)C(=O)N(C/C=C/c2ccccc2)c2ccccc21)c1ccccn1 (configuration not stated),i,92,93,89,i,57,32
O=C(Nc1cnc2ccccc2c1)c1cccnc1,i,i,i,i,i,i,nt
COc1ccc(-c2cc3c(=O)n(CC(=O)N4CCCC4)ncn3n2)cc1,i,nt,nt,i,i,nt,nt
Cc1ccccc1NC(=O)c1cccc(NC(=O)c2ccco2)c1,i,nt,nt,i,i,nt,nt
COC(=O)[C@]1(C)N[C@H](c2ccc(-c3ccccc3)cc2)[C@@H]2C(=O)N(C)C(=O)[C@@H]21,i,nt,nt,nt,nt,nt,nt
Cc1cccc(NC(=O)CSc2nc3ccccc3nc2N2CCCC2)c1,i,nt,nt,32,i,nt,i
CC(=O)Nc1ccc(N/C(=N\S(=O)(=O)c2ccccc2)c2ccccc2)cc1,i,nt,nt,i,i,nt,nt
COc1cccc(NC(=S)Nc2cccc3ccccc23)c1,i,nt,nt,35.9,i,nt,i
CCc1nnc(NC(=O)c2csc3c2CCC(C)C3)s1 (configuration not stated),i,i,i,i,i,i,nt
O=S(=O)(c1ccc(Br)cc1)N1CCCc2ccccc21,i,nt,nt,i,i,nt,nt
CCOc1ccc(N=Cc2c(C)[nH]n(-c3nc4ccccc4[nH]3)c2=O)cc1,i,28,34,30,i,i,53
C[C@@H]1NC(=O)N(CCCn2ccnc2)C1=O,i,nt,nt,i,i,nt,nt
CCn1c(SCC#N)nc2ccccc2c1=O,i,i,i,i,i,nt,nt
Cc1cccc(NS(=O)(=O)c2ccc(-c3cnc(C4CC4)o3)cc2)c1C,100,nt,nt,88,i,nt,58
CC1(C)CC(NC(=O)C2CCC(=O)N(C3CC3)C2)CC(C)(C)C1 (configuration not stated),i,nt,nt,i,i,nt,nt
Cc1ccccc1NC(=O)c1cc(S(=O)(=O)N2CCOCC2)cn1C,i,nt,nt,i,i,nt,nt
COc1cc2c(c(OC)c1OC)-c1ccc(NC(=O)c3ccc(F)cc3)c(=O)cc1[C@@H](NC(C)=O)CC2,i,nt,nt,26,i,nt,53
COc1ccccc1CNC(=O)CCNS(=O)(=O)c1cc(Br)cnc1N,i,nt,nt,i,i,nt,nt
Nc1cc2nn(-c3ccccc3)nc2cc1Cl,i,i,i,102,i,i,46
CCC[C@H](CN[C@@H](CNC)[C@H](C)CC)NCCc1cc(C(F)(F)F)cc(C(F)(F)F)c1,124,nt,nt,36,i,nt,57
Cc1[nH]c2ccc(-c3n[nH]c(=S)n3-c3ccc(Br)cc3)cc2c1C,i,i,i,50,i,i,44
CN1CCN(c2ccc([N+](=O)[O-])cc2C(=O)c2ccccc2)CC1,i,i,i,i,i,i,nt
Cc1ccc(Nc2nc(N/N=C\c3ccc4c(c3)OCO4)nc(N3CCOCC3)n2)cc1,i,i,i,49,i,i,67
COc1ccccc1OCC(=O)NN=C(Cc1ccccc1)Cc1ccccc1,i,i,i,i,i,i,nt
CN(C)S(=O)(=O)c1cc(NC(=O)CNCCN2CCOCC2)ccc1Cl,i,i,i,i,i,nt,nt
O=C(Nc1ccc(Cl)cn1)c1cccc(F)c1,i,i,i,23,i,i,33
